Screens as filed in PubChem.
Sampled rows, rich in hits. Any-hit rate of the full collection: about 4.1%.
Env fusion inh: inhibitors of HIV Env-mediated cell fusion | 360,000 compounds, 1.1% hits | HeLa-JRFL Env/CEM21 cell fusion, luciferase | inhibition, % at 12.3 µM;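 active = mean replicate inhibition score of at least 50 and every replicate individually at or above 50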
NSD2 HMT inh: inhibitors of human histone methyltransferase NSD2. NSD2 peptide methylation, AlphaScreen, 120 min. O96028. inhibition, % at 12.5 µM. 310,000 compounds, 0.54% hits; in the data active = inhibition above about 50%
Target sequence (O96028 whole entry, looked up): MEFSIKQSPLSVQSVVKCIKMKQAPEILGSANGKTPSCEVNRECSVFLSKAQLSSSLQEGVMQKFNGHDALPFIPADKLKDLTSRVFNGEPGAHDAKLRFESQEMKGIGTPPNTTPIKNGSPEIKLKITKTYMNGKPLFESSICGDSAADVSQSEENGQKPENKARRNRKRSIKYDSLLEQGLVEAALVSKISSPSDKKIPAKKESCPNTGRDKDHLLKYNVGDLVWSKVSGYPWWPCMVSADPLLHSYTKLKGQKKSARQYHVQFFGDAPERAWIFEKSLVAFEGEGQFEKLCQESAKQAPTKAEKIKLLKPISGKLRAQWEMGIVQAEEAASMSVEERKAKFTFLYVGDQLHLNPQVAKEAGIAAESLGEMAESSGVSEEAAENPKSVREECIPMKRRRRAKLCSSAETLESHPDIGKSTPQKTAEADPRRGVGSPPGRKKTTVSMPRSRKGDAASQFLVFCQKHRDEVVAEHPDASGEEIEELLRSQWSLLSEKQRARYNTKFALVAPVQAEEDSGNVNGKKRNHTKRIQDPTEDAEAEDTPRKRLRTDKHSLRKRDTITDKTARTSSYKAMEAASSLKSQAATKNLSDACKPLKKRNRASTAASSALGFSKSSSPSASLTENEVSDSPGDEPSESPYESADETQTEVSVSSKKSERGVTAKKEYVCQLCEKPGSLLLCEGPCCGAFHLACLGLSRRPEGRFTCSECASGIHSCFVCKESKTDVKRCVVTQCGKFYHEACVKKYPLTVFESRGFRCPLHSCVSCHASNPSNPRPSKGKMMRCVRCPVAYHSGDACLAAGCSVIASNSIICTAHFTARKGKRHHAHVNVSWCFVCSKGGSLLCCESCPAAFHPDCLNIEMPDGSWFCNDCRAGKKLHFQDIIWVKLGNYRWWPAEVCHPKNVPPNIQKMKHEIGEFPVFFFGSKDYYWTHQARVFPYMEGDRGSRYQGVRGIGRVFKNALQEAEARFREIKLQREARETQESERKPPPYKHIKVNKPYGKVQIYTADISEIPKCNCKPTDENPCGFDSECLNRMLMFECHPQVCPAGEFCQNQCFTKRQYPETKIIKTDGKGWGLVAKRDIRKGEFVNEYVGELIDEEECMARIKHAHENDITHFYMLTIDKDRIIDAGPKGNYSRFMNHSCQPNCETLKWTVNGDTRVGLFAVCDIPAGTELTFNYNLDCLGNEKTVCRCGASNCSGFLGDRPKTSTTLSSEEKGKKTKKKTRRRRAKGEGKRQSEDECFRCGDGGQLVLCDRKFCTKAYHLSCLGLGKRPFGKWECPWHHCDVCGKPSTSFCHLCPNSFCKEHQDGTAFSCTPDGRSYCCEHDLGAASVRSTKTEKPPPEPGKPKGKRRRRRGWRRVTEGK
ALR H2O2 inh: inhibitors of human sulfhydryl oxidase ALR | AID 485317 | inhibition, % (concentration not given with the values) | purified ALR, DTT oxidation, H2O2 HRP-luminol luminescence | 290,000 compounds, 3.8% hits;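 active = mean replicate inhibition above about 79%, with every replicate also reaching it, limit read from the data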
CASP6 VEID inh: inhibitors of human caspase-6; P55212; purified caspase-6, Z-VEID-R110 cleavage fluorescence; inhibition, % at 12.5 µM; 350,000 compounds, 0.53% hits;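 active = mean inhibition across replicates at least about 35%, with every replicate also reaching that limit, limit read from the data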
CFTR F508del cor: correctors of CFTR F508del function in bronchial epithelial cells. CFBE cells, YFP halide quenching; stimulated with forskolin plus potentiator P3; % fluorescence drop versus neutral controls. activity (quench increase), % at 7.58 µM. 350,000 compounds, 0.36% hits. AID 720511;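 active = mean added fluorescence quench of at least 8% versus neutral control, with both replicates also reaching 8%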;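 also: cells transiently co-express mutant CFTR-F508del with the halide-sensitive YFP; corrector assay measuring rescue of mutant channel to the surface after 24 h compound exposure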
PglD inh: inhibitors of Campylobacter jejuni PglD acetyltransferase | purified PglD enzyme, DTNB colorimetric CoA detection | inhibition, % at 12.5 µM | 360,000 compounds, 0.098% hits; in the data active = inhibition above about 16%, passing the limit was not always enough
A number is an active result; 0 = inactive; ? = inconclusive; - = no result shown; [ ] = remark or other dose.

SMILES	Env fusion inh	NSD2 HMT inh	ALR H2O2 inh	CASP6 VEID inh	CFTR F508del cor	PglD inh
O=C(N/N=C/c1coc2ccccc2c1=O)c1cc(Br)c(O)c(Br)c1	0	0	97.8	0	0	0
O=C(O)c1ccccc1NS(=O)(=O)c1ccc2c3c(cccc13)C(=O)N2	0	0	0	-	-	0
Cc1ccc(C(=O)NNC(=S)Nc2cccc(Cl)c2Cl)cc1[N+](=O)[O-]	-	0	97	0	0	0
CO[C@@H]1CN(C)C(=O)c2ccc(NC(=O)Nc3ccccc3F)cc2OC[C@@H](C)N(C(=O)Nc2ccccc2F)C[C@H]1C	0	-	-	0	0	0
Cn1c(=O)n(C)c2cc([N+](=O)[O-])c(N3CCN(C(=O)c4ccccc4)CC3)cc21	55	0	-	-	-	0
Cc1cc(NC(=O)CSc2nc(-c3ccccc3)c(C#N)c(=O)[nH]2)no1	0	0	-	-	-	0
Cc1ccc(Nc2nc3ccccc3c(=O)[nH]2)cc1C	0	0	0	0	0	-
CCCCNC(=O)NC1(C(F)(F)F)Oc2ccccc2O1	-	0	0	-	-	-
Cc1oc(-c2ccccc2Cl)nc1CS(=O)CC(=O)NCCCN1CC(C)CC(C)C1 (stereo unspecified)	0	0	88.5	0	0	0
Cc1ccccc1NC1=C/C(=N\S(=O)(=O)c2cccs2)c2ccccc2C1=O	121	0	0	-	-	0
O=C(c1cc(C2CC2)on1)N1CCCC(N2CCN(c3ccc(F)cc3)CC2)C1 (stereo unspecified)	0	0	0	-	0	0
C[C@H](CO)N1C[C@H](C)[C@@H](CN(C)Cc2ccc(C(F)(F)F)cc2)OCCCC[C@H](C)Oc2ccc(NC(=O)Nc3ccc(C(F)(F)F)cc3)cc2C1=O	0	-	-	-	0	0
NS(=O)(=O)c1ccc(CNc2ccc3ccccc3n2)cc1	0	0	0	0	8.7	0
O=C(CCN1CCCCC1)NNC(=S)NC(=O)c1ccc(Br)cc1	0	0	99	0	0	-
O=C(Cc1ccccn1)N[C@H]1CC[C@@H](CC(=O)N2CCCCC2)O[C@H]1CO	0	-	-	0	0	0
Cc1ccc(NC(=O)CSCC#N)cc1	0	0	99	-	-	0
Cc1ccc(NC(=S)NNC(=O)c2cn(C)nc2C)cc1	0	0	97	-	-	0
C[C@H]1CN([C@@H](C)CO)S(=O)(=O)c2ccc(-c3cccnc3)cc2O[C@H]1CN(C)CC1CCOCC1	0	-	-	0	0	0
CC(C)C[C@H](NC(=O)c1nc[nH]c1C(=O)N[C@@H](CC(C)C)C(=O)OCc1ccccc1)C(=O)OCc1ccccc1	71	-	0	0	0	0
C[C@H](CO)N1C[C@H](C)[C@H](CN(C)S(=O)(=O)c2cccs2)Oc2ccc(NC(=O)Nc3ccccc3)cc2CC1=O	105[16.7 µM]	-	-	0	0	0
CCCCCCSc1ccc(-c2nc3ccc(C)cn3c2NCc2ccccc2)cc1	?	0	0	0	0	0
O=C1ON=C(c2ccccc2)/C1=C/c1ccccc1	0	0	-	0	0	0
Cc1ccccc1CSCC(=O)N/N=C/c1cccs1	-	0	97.9	-	-	0
O=S(=O)(Nc1nc2ccccc2nc1Nc1cccc(S(=O)(=O)N2CCCCC2)c1)c1ccccc1	76.6	0	0	0	0	0
C[C@H]1CN([C@@H](C)CO)C(=O)c2cc(C#CCN(C)C)cnc2O[C@H]1CN(C)Cc1cccc(C(=O)O)c1	0	-	-	0	0	0
SMILES	Env fusion inh	NSD2 HMT inh	ALR H2O2 inh	CASP6 VEID inh	CFTR F508del cor	PglD inh
O=C(CN1C(=O)c2ccccc2S1(=O)=O)Nc1ccccc1	-	0	0	0	0	0
Cc1cccc(Nc2nc(N3CCOCC3)nc(N3CCOCC3)n2)c1	0	0	0	0	0	0
O=C(O)c1cccc(NC(=S)NC(=O)c2ccc(-c3ccccc3)cc2)c1	0	0	0	0	0	-
COc1cccc(-n2c(SCC(=O)N3CCc4ccccc43)nnc2-c2c[nH]c3ccccc23)c1	56	-	-	0	0	0
CSCCC(c1nc2ccccc2[nH]1)n1c(-c2ccc(C)cc2)nc2ccccc21 (stereo unspecified)	0	-	-	0	0	-
CC(C)C#Cc1ccc2c(c1)O[C@@H](CN(C)C)[C@H](C)CN([C@@H](C)CO)S2(=O)=O	0	-	-	-	0	0
O=S(=O)(CCSc1nc2ccccc2s1)c1nc2ccccc2s1	0	-	0	-	-	0
O=C(c1ccc2c(c1)OCO2)N1CC2(C1)[C@@H](c1ccccc1)[C@@H](CO)N2C(=O)C1CC1	0	-	-	0	0	-
Cc1ccc(C(=O)CCC(=O)OCC(=O)Nc2ccccc2SCC#N)cc1	0	0	0	0	0	-
Cc1ccc(CN2C(=O)CC(Nc3ccc(N4CCOCC4)cc3)C2=O)cc1 (stereo unspecified)	0	0	99.5	0	0	0
CCN(C(=O)CSc1nc2ccccc2c(=O)n1-c1ccccc1F)C1CCS(=O)(=O)C1 (stereo unspecified)	-	0	-	0	10.9	0
CC(C)NC(=O)c1ccc(CSCc2ccccc2Cl)o1	0	0	99	0	0	0
O=C(NCC[C@H]1CC[C@H](NC(=O)c2cccnc2)[C@H](CO)O1)Nc1ccc(Cl)cc1	0	-	-	0	0	0
COc1ccc(NC2CCCN(C(=O)c3cc(CC(C)C)nc(N)n3)C2)cc1 (stereo unspecified)	0	0	93	0	0	0
O=c1nccc(SCc2ccc(Cl)cc2Cl)[nH]1	0	0	98.7	0	0	0
Cc1noc(NS(=O)(=O)c2ccc(N/C=C\C(=O)c3ccncc3)cc2)c1C	0	0	0	-	-	0
CCCN1C(=O)c2cc(C(=O)NC3CCCCCC3)ccc2C1O (stereo unspecified)	0	-	96	0	0	0
C[C@@H]1CN([C@H](C)CO)C(=O)c2cc(NC(=O)c3ccncc3)ccc2O[C@@H](C)CCCCO[C@H]1CN(C)C(=O)Nc1ccccc1	0	-	-	0	0	0
N#C/C(=C/c1ccncc1)c1nc2ccccc2s1	0	0	0	0	-	-
Cc1nnc(SCc2nc3sc4c(c3c(=O)[nH]2)CCCC4)[nH]c1=O	0	0	98.4	0	0	-
CC(=O)Nc1cccc(N=NN2CCOCC2)c1	0	0	0	0	0	-
O=C(N/N=C/c1coc2ccc(Cl)cc2c1=O)c1cc(O)cc(O)c1	0	0	96.0	0	0	0
